Shown is part of a subset that was picked to be rich in hits.
DUSP3 inh – blocks the human dual specificity phosphatase VHR1 | actives 0.7% (n = 50,000) | inhibition, % at 20 µM | P51452 | recombinant VHR phosphatase, colorimetric substrate read-out; in the data active = inhibition above about 60%
Target sequence (P51452 whole entry, looked up): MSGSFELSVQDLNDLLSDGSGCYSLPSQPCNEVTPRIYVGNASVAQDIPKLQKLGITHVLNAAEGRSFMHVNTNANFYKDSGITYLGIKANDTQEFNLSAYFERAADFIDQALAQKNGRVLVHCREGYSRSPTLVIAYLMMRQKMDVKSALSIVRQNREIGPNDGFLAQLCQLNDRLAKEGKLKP
The depositor's hits bear a star.

SMILES	DUSP3 inh
Cc1ccc(S(=O)(=O)Nc2ccc(S(=O)(=O)NC(=O)C3CCCCC3)cc2)cc1	-22
CC1=C(C(=O)OC(C)C)C(c2cc(Br)ccc2F)CC(=O)N1 (stereo not drawn)	102*
COc1ccc(C2CC(=O)C3=C(C2)Nc2ccccc2NC3c2ccc(F)c(Br)c2)cc1 (stereo not drawn)	116*
Cc1ccc(C)n1-c1ccc(OCC(=O)O)cc1	29
CCOC(=O)C1=C(C)NC(C)=C(C(=O)OC)C1c1ccc(Cl)cc1 (stereo not drawn)	-15
CCOc1cc(/C=N/n2cnnc2)ccc1OCCOc1cccc(C)c1	-3
COc1ccc(C(=O)Nc2sc(Cc3ccccc3)c(C)c2C(N)=O)cc1	7
C=CCc1ccccc1OCCOc1ccc(/C=C2/SC(=S)N(C)C2=O)cc1OC	0
CC1=C(C(=O)OC(C)C)C(c2ccc(Br)cc2)C2=C(CC(c3ccc(Cl)cc3)CC2=O)N1 (stereo not drawn)	-19
CCOC(=O)CCC(C(=O)C(C)C)C(=O)C(C)(C)OC (stereo not drawn)	-5
O=C(c1ccco1)N1CCN(Cc2ccco2)CC1	9
CCC(C)C(NC(=S)Nc1ccccc1)C(=O)O (stereo not drawn)	98*
CN1C(=O)C(=Cc2cccc(OCCOc3ccccc3)c2)C(=O)N(C)C1=O	-12
O=C(COc1ccccc1Cl)Nc1nc(-c2ccccc2)cs1	-8
C=CCn1c(SCC(=O)OCC)nc2sc3c(c2c1=O)CCC3	9
CCOc1cc(/C=N\n2cnnc2)ccc1OCCOCCOc1ccc(C)cc1	-7
COC(=O)C1=C(C)N=c2s/c(=C\c3ccc(OC)cc3OC)c(=O)n2C1c1ccccc1 (stereo not drawn)	-20
CCOc1ccccc1NC(=O)c1c(NC(=O)c2ccccc2F)sc2c1CCC(C)C2 (stereo not drawn)	-10
Cc1ccc(-c2ccccc2)n1-c1ccc(C(=O)O)cc1	6
Cc1cccc(OC(=O)COc2ccc(Cl)cc2Cl)c1	10
CCOc1ccccc1NC(=O)c1c(NC(=O)Cc2ccc(OC)cc2)sc2c1CCC(C)C2 (stereo not drawn)	8
CC1=C(C(=O)OCCOC(C)C)C(c2ccccc2Cl)NC(=O)N1 (stereo not drawn)	-31
CC(=O)/C=C1/SCC(=O)N1c1ccccc1	-17
CCOC(=O)c1c(C)nn(Cc2ccccc2)c1N	6
CCOC(=O)c1ccc(N2NC(=O)/C(=C/c3ccc(Cl)c([N+](=O)[O-])c3)C2=O)cc1	-9
SMILES	DUSP3 inh
O=C1CC(=O)N(c2ccc(Cl)c(Cl)c2)C(=S)N1	73*
Cc1[nH]c2ccccc2c1/C=C/c1nc2ccccc2c(=O)n1C	-3
COc1ccc(NC(=O)CCc2ccccc2)c(OC)c1	-18
CCOC(=O)C1=NNC2C(=O)N(c3ccc(Cl)cc3Cl)C(=O)C12 (stereo not drawn)	116*
COc1ccc(/C=C2\SC(=S)N(CCS(=O)(=O)O)C2=O)cc1	67*
COc1ccc(/C=N/N=c2\sc3ccccc3n2C)c(OC)c1	98*
C=CCOc1ccc(/C=C/C(=O)c2cccc(Br)c2)cc1	4
O=C(O)C(Cc1ccccc1)N1C(=O)/C(=C/c2cccc3ccccc23)SC1=S (stereo not drawn)	-13
Cc1ccccc1OCC(=O)Nc1ccc(Cl)cc1Cl	-7
CCC1=NN2C(=N)/C(=C/c3ccc(OCc4ccc(Br)cc4)c(OC)c3)C(=O)N=C2S1	6
Cc1cc(=O)oc2ccc(OCC(=O)Nc3ccc(S(=O)(=O)O)cc3)cc12	81
O=C(Nc1ccccc1)Nc1nnc(C(c2ccccc2)c2ccccc2)s1	-18
CN1C(=O)NC(=O)/C(=C\c2ccc(N3CCCC3)cc2)C1=O	2
Cc1onc(-c2ccccc2)c1C(=O)Nc1ccc(O)c(C(=O)O)c1	-7
O=C(CC1CCCCC1)Nc1ccccc1	97*
CC(C)(C)N1C(=O)c2ccc(C(=O)Nc3cccc(I)c3)cc2C1=O	-2
COc1cc(/C=c2/sc3nc4ccccc4n3c2=O)ccc1OCc1nn[nH]n1	20
CCCC1=NN2C(=N)/C(=C/c3cc(OC)ccc3OC)C(=O)N=C2S1	112*
COc1ccc(-c2cc(C(=O)Nc3cccc(C(C)=O)c3)c3ccccc3n2)cc1OC	-9
Cc1cc2c(nc3s/c(=C/c4ccccc4)c(=O)n32)c(Br)c1C	99*
O=C1C2C(C(=O)N1c1cccc(Cl)c1)N1CCCN1C2c1ccccc1 (stereo not drawn)	-7
O=C1NC(=O)N(c2cccc(Br)c2)C(=O)/C1=C/c1ccc(-c2ccc(C(=O)O)cc2)o1	100*
O=C(COc1ccc(Cl)cc1Cl)NCc1ccncc1	0
CC(=O)n1cc(/C=C2\Sc3ccccc3C2=O)c(-c2ccccc2)n1	19
COc1ccc(/C=C2\SC(=S)N(CCC(N)=O)C2=O)cc1	-8
SMILES	DUSP3 inh
O=C1NC(=O)N(c2ccc(Cl)cc2)C(=O)/C1=C\c1ccc(N2CCCC2)cc1	70*
COc1ccc(/C=C2/C(=O)N(c3cccc(Br)c3)N=C2C)c(OC)c1	4
O=C1CC(c2ccccc2)CC2=C1C(c1ccc(-c3ccccc3)cc1)Nc1ccccc1N2 (stereo not drawn)	4
COc1cccc(-n2sc3c(c2=S)-c2ccccc2NC3(C)C)c1	-10
O=C(/C=C/c1ccc(-c2ccccc2[N+](=O)[O-])o1)NCc1ccccc1	2
O=C(Nc1ccc(-c2nc3ccccc3s2)c(O)c1)c1cc2ccccc2o1	-7
COc1ccc(N=C(C)c2cc(Cl)ccc2O)cc1	-13

High-throughput results (PubChem)
